T cruzi growth-1: T. cruzi intracellular proliferation inhibitors, primary screen, cell-based, beta-gal Tulahuen parasites, NIH3T3 host, luminescence | T. cruzi beta-gal in NIH3T3, GalScreen luminescence, 90 h | inhibition, % at 8.34 µM | AID 624255, 2012 | hit rate 5.9% among 77,000;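 active means mean inhibition above about 93%, with at least 55% of replicates each passing it, limit read from the data, passing the limit was not always enough; inconclusive means only one of those two conditions holds; inactive means neither condition holds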
Pf Dd2 inh: P. falciparum Dd2 growth inhibitors, primary screen, SYBR Green fluorescence, single dose replicates; 72 h; active compounds read low; activity change, % at 10 µM; hit rate 2.3% among 94,000; AID 1159554, 2015; in the data active means activity change below about -80%; inconclusive means no clear call, values can overlap the other calls
C diff HTS: C. difficile growth inhibitors, primary screen, HTS; growth activity, negative = inhibition, % at 16 µg/mL (by protocol); Clostridium difficile clinical isolate growth, OD600, 24 h; active compounds read low; hit rate 0.25% among 86,000; AID 1259249, 2017;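 active means mean growth activity at or below -80% and every replicate also at or below -80%; inconclusive means mean at or below -80% but some replicate above -80%; inactive means mean growth activity above -80%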;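 further: 0% = DMSO wells and -100% = levofloxacin 16 µg/mL wells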
T cruzi growth-2: T. cruzi intracellular proliferation inhibitors, confirmation, cell-based, NIH3T3 host, beta-gal parasite, luminescence, cherry-pick. inhibition, % at 8.35 µM. hit rate 72% among 5,600. AID 651739, 2012. T. cruzi beta-gal in NIH3T3, GalScreen luminescence, 90 h. shares compounds with T cruzi growth-1;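 active means mean replicate inhibition above about 95% and at least 55% of replicates individually reaching it, limit read from the data; inconclusive means only one of the two criteria is met; inactive means neither criterion is met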
T cruzi growth-3: inhibitors of intracellular T. cruzi replication, confirmation, NIH3T3 host cells, beta-gal parasites, cherry-pick, set 2; inhibition, % at 2.09 µM; shares compounds with T cruzi growth-1; AID 651740, 2012; T. cruzi beta-gal in NIH3T3, GalScreen luminescence, 90 h; hit rate 21% among 5,600;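 active means mean inhibition above about 95%, with at least 55% of replicates also reaching it, limit read from the data; inconclusive means meets just one of the two conditions; inactive means meets neither condition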;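 further: plate controls were neutral control median for no effect and positive control median for full effect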
3T3 cytotox: cytotoxicity in mouse NIH/3T3 fibroblasts, confirmation, cytotoxicity control for T. cruzi proliferation inhibitor project, cell-based, cherry-pick, single point. shares compounds with T cruzi growth-1. NIH/3T3 viability, CellTiter-Glo ATP luminescence, 90 h. cytotoxicity (signal decrease), % at 8.35 µM. hit rate 14% among 5,600;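 active means mean signal decrease across replicates above about 35% based on untreated-well scatter, with enough replicates individually passing, limit read from the data; inconclusive means no rule stated though some were filed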;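 further: 0% = median of neutral control wells and 100% = median of positive control wells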
3T3 cytotox 2: NIH/3T3 fibroblast cytotoxicity, confirmation, cytotoxicity control, cell-based, cherry-pick, single point, set 2. shares compounds with T cruzi growth-1. NIH/3T3 viability, CellTiter-Glo ATP luminescence, 90 h. inhibition, % at 24.9 µM. hit rate 56% among 5,600. AID 651744, 2012;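 active means mean loss of cell viability signal at or above a set limit, and enough replicates individually reaching it; inconclusive means meets only the mean limit or only the replicate share; inactive means meets neither condition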;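 further: 0% = median of neutral control wells and 100% = median of positive control wells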
The depositor's hits bear a star; u = inconclusive; x = no result shown. Shown are actives, neighbours in structure and some others; about 6.7% of the full set was active somewhere.

SMILES | T cruzi growth-1 | Pf Dd2 inh | C diff HTS | others
C[C@@H]1CCCCO[C@H](CN(C)C(=O)C2CCCCC2)[C@H](C)CN([C@@H](C)CO)C(=O)c2cc(NC(=O)CCC(F)(F)F)ccc2O1 | 42.6 | -29.8 | 33.8
Cc1ccc(S(=O)(=O)Nc2cccc3c2O[C@@H](CN(C)C(=O)Nc2c(C)noc2C)[C@@H](C)CN([C@H](C)CO)C3=O)cc1 | 23.3 | 10.4 | 6.3
COc1ccccc1C#Cc1ccc([C@H]2[C@@H](CO)N3CCCCN(C(=O)C4CCC4)C[C@@H]23)cc1 | 105.6* | 2.7 | -15.1 | T cruzi growth-2=110.9*;T cruzi growth-3=u;3T3 cytotox=50.0*;3T3 cytotox 2=74.1*
COc1cccc(NC(=O)N(C)C[C@H]2Oc3cc(C#Cc4ccc(F)cc4)ccc3S(=O)(=O)N([C@H](C)CO)C[C@H]2C)c1 | 81.4 | -70.5 | 6.2
COc1cccc(S(=O)(=O)N(C)C[C@@H]2Oc3ncc(C#CC(C)C)cc3C(=O)N([C@H](C)CO)C[C@H]2C)c1 | 88.3 | -36.6 | 0.6
C[C@@H]1CN([C@@H](C)CO)C(=O)c2cc(NC(=O)Nc3ccccc3)ccc2O[C@@H](C)CCCCO[C@H]1CN(C)Cc1ccccc1 | x | -66.6 | x
C[C@@H]1CN([C@H](C)CO)S(=O)(=O)c2ccc(/C=C/c3ccccc3)cc2O[C@H]1CN(C)C(=O)NC1CCCC1 | 21.0 | -42.0 | 7.6
Cc1noc(C)c1NC(=O)N1C[C@@H](O)COC[C@H]2O[C@H](CC(=O)NCC3CCCCC3)CC[C@@H]21 | 11.5 | 5.3 | 4.8
C[C@H](CO)N1C[C@H](C)[C@@H](CN(C)S(=O)(=O)c2cccs2)Oc2ccc(NC(=O)Nc3ccc(F)cc3)cc2C1=O | -49.4 | -14.8 | x
C[C@@H]1CCCCO[C@H](CN(C)CC2CCCCC2)[C@H](C)CN([C@H](C)CO)C(=O)c2cc(NC(=O)c3ccccc3)ccc2O1 | 118.0* | -77.0 | 1.8 | T cruzi growth-2=113.5*;T cruzi growth-3=65.0;3T3 cytotox=14.5;3T3 cytotox 2=105.0*
CO[C@H](C(=O)N(C)C[C@H]1OCc2ccccc2-c2c(n(C)c3ccccc23)C(=O)N([C@@H](C)CO)C[C@H]1C)c1ccccc1 | 11.7 | -6.3 | 1.1
CCS(=O)(=O)Nc1ccc2c(c1)C(=O)N(C)C[C@H](OC)[C@H](C)CN(C(=O)C1CCC1)[C@H](C)CO2 | 25.2 | 7.4 | 1.0
C[C@H]1CN([C@@H](C)CO)C(=O)c2cc(NS(=O)(=O)c3ccc(F)cc3)ccc2O[C@@H]1CN(C)Cc1ccc(Cl)c(Cl)c1 | u | -7.0 | 44.6 | T cruzi growth-2=101.5*;T cruzi growth-3=73.3;3T3 cytotox=24.6;3T3 cytotox 2=98.2*
O=C(C[C@@H]1C=C[C@@H](NC(=O)c2cccnc2)[C@@H](CO)O1)NCc1ccc(Cl)c(Cl)c1 | 23.1 | -31.1 | x
CN(C)CC#Cc1ccc([C@@H]2[C@@H](CO)N3CCCCN(C(=O)CN(C)C)C[C@@H]23)cc1 | 19.3 | -4.5 | 0.3
C[C@@H]1CN([C@@H](C)CO)C(=O)c2cccc(NC(=O)CCCCCC(=O)Nc3ccccc3N)c2O[C@H]1CN(C)S(=O)(=O)c1ccc(F)cc1 | x | -75.9 | -4.7
COCC#Cc1ccc2c(c1)O[C@@H](CN(C)Cc1ccncc1)[C@H](C)CN([C@@H](C)CO)S2(=O)=O | u | -7.8 | -0.6 | T cruzi growth-2=93.6;T cruzi growth-3=96.8*;3T3 cytotox=2.0;3T3 cytotox 2=65.0*
COc1ccc(NC(=O)N(C)C[C@@H]2Oc3ccc(NS(=O)(=O)c4cccs4)cc3C(=O)N([C@H](C)CO)C[C@@H]2C)cc1 | 80.4 | 9.3 | x
C[C@@H]1CN([C@@H](C)CO)C(=O)c2cc(C#CCN(C)C)cnc2O[C@H]1CN(C)C(=O)CCN1CCCCC1 | -73.9 | 42.1 | -0.3
COc1ccc(S(=O)(=O)N(C)C[C@H]2Oc3cc(C#CC4CC4)ccc3S(=O)(=O)N([C@H](C)CO)C[C@H]2C)cc1 | 106.5* | -60.7 | -0.6 | T cruzi growth-2=107.6*;T cruzi growth-3=92.5;3T3 cytotox=23.5;3T3 cytotox 2=58.9*
C[C@@H]1CN([C@@H](C)CO)C(=O)c2cc(C3=CCCCC3)cnc2O[C@H]1CN(C)C(=O)Cc1ccccc1 | u | -3.6 | -6.0 | T cruzi growth-2=75.3;T cruzi growth-3=54.9;3T3 cytotox=32.2;3T3 cytotox 2=64.4*
C[C@@H]1CN([C@H](C)CO)C(=O)c2cc(C#Cc3cccc(F)c3)cnc2O[C@@H]1CN(C)Cc1ccccn1 | 17.5 | -42.8 | -3.0
CO[C@H]1CN(C)C(=O)c2cc(NC(=O)c3ccc(F)cc3)ccc2OC[C@H](C)N(C(C)=O)C[C@@H]1C | -13.5 | 6.2 | -0.3
C[C@H](CO)N1C[C@H](C)[C@@H](CN(C)CC2CCOCC2)Oc2ncc(C#Cc3ccccc3)cc2C1=O | 1.8 | -34.1 | 6.1
COc1ccc(NC(=O)Nc2ccc3c(c2)CC(=O)N([C@H](C)CO)C[C@@H](C)[C@H](CN(C)C(=O)Nc2ccc4c(c2)OCO4)O3)cc1 | -3.6 | 12.9 | -10.1
SMILES | T cruzi growth-1 | Pf Dd2 inh | C diff HTS | others
C[C@@H]1CN([C@@H](C)CO)S(=O)(=O)c2ccc(-c3ccncc3)cc2O[C@H]1CN(C)C(=O)Nc1ccc(F)cc1 | 101.5* | 4.0 | 4.9 | T cruzi growth-2=101.2*;T cruzi growth-3=85.7;3T3 cytotox=-11.2;3T3 cytotox 2=64.0*
Cn1cnc(S(=O)(=O)N2CCCCN3[C@@H](CO)[C@@H](c4ccc(-c5ccc(F)cc5)cc4)[C@@H]3C2)c1 | 26.9 | 28.7 | -12.0
O=C(C[C@H]1C=C[C@@H](NC(=O)C2CC2)[C@@H](CO)O1)NCC1CC1 | x | 2.0 | -1.7
C[C@@H]1CN([C@@H](C)CO)C(=O)c2cc(NC(=O)Nc3ccccc3)ccc2O[C@@H](C)CCCCO[C@@H]1CN(C)Cc1ccccc1 | x | -53.8 | x
C[C@@H]1CCCCO[C@@H](CN(C)C(=O)Nc2ccc3c(c2)OCO3)[C@H](C)CN([C@H](C)CO)C(=O)c2cc(NC(=O)Nc3ccc(C(F)(F)F)cc3)ccc2O1 | 86.8 | -42.8 | 17.2
COc1cccc(NC(=O)N2[C@H](CNC(C)C)[C@H](c3ccccc3)[C@@H]2CO)c1 | 21.1 | 5.6 | x
C[C@@H]1CN([C@H](C)CO)C(=O)c2cc(NC(=O)Nc3ccc(C(F)(F)F)cc3)ccc2O[C@@H](C)CCCCO[C@H]1CN(C)C(=O)C1CCCCC1 | 121.7* | -44.6 | 11.6 | T cruzi growth-2=102.1*;T cruzi growth-3=116.7*;3T3 cytotox=15.8;3T3 cytotox 2=47.0*
CCCC#Cc1ccc2c(c1)[C@@H]1[C@@H](CCN1S(=O)(=O)c1ccccc1F)[C@@H](CO)N2 | x | -63.9 | -3.7

Screening data (PubChem)
